# ANO1 block: blocks the mouse calcium-activated chloride channel TMEM16A; Q8BHY3; HEK293 TMEM16A/YFP iodide influx fluorescence, ionomycin; normalized B-score (activity score, 25-100; higher = stronger inhibition) at 10 µM; actives 1.2% (n = 310,000);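 active = ratio plate-corrected score three or more library SD toward inhibition, starting fluorescence score within five deviations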;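 note: score derived from kinetic fluorescence span divided by baseline fluorescence per well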
# PKA-R1A act: activates the PKA-R1A holoenzyme complex | activation, % at 11.4 µM | actives 0.083% (n = 340,000) | P00514+P68181 | PKA-R1A dissociation, Cy5-IP20 fluorescence polarization; scaled: DMSO 0%, 113 µM cGMP 100% | AID 504707;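 active = percent activation above the mean of all tested compounds plus 3 SD, cut at about 19% in these data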;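 note: higher means more PKAc released from R1A so a rise in polarization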
# TMEM16A act: activators or potentiators of mouse TMEM16A chloride channel. Q8BHY3. HEK293 TMEM16A/YFP-H148Q/I152L, iodide quench fluorescence; stronger effect = lower value. B-score at 10 µM. actives 0.3% (n = 340,000). AID 623877;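 active = fluorescence-ratio B-score plate-corrected deviation score at least 3 library SD below zero, with starting fluorescence score within 5 deviations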;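 note: channel opened by trigger with iodide after compound preincubation; score built on the fluorescence ratio of max minus min over baseline; more negative score means more quench and so TMEM16A activation or potentiation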
# PKA-R2B act: activates the human PKA-R2B holoenzyme complex; P22694+P31323; PKA-R2B holoenzyme dissociation, Cy5-IP20 fluorescence polarization; R2B truncated from residue 108, S112A mutant; 0% DMSO only, 100% 113 µM cGMP; activation, % at 11.4 µM; actives 0.079% (n = 340,000);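 active = activation above a cutoff set at the mean over all compounds plus 3 SD, cut at about 18% in these data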;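 note: higher means more holoenzyme dissociation and a rise in polarization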
# Target sequence (P31323 whole entry, looked up, other chains not shown, the tested form may be a part): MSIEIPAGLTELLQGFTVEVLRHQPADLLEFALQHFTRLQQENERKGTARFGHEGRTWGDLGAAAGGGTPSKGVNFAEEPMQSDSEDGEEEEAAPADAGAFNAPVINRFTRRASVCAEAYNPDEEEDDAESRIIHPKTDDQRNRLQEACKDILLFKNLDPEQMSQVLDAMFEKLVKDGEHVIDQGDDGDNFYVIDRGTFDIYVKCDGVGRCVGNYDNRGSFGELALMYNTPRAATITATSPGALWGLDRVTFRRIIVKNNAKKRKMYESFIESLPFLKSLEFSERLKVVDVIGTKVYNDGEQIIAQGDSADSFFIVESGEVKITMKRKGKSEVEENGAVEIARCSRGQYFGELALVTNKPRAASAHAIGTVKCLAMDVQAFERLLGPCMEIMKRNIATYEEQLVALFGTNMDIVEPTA
# CHT inh: human CHT choline transport inhibition. Q9GZV3. CHT-expressing cells, membrane potential dye, choline response; stronger effect = lower value. B-score at 10 µM. actives 0.86% (n = 310,000);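 active = B-score over 3 SD under the library average, and starting fluorescence ratio not unusually high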;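 note: choline stimulus applied at its EC90 after an EC20 pre-addition; B-score computed on integrated fluorescence ratio after choline addition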
# CHT PAM: human CHT allosteric activation; Q9GZV3; CHT-expressing cells, membrane potential dye, choline EC20; stronger effect = higher value; LV-AA mutant CHT in HEK293 cells; B-score at 10 µM; actives 0.49% (n = 310,000); AID 488977;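 active = initial fluorescence not abnormally high and integrated response B-score, plate-corrected, over 3 SD above library mean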
# TMEM16A reconf: TMEM16A (mouse) chloride channel inhibition, re-confirmation. shares compounds with ANO1 block. HEK293 TMEM16A/YFP-H148Q, iodide quench fluorescence; ionomycin added to raise cell calcium. inhibition, % at 10 µM. actives 39% (n = 2,300);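 active = mean duplicate percent inhibition, scaled so buffer wells are 0 and the reference blocker 100, over three buffer SD above buffer mean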
# HEK293 Ca mobil: counter-screen for TMEM16A inhibitors: effect on calcium mobilization; actives 2% (n = 2,300); TMEM16A/YFP HEK293, Fluo4 calcium mobilization; shares compounds with ANO1 block; calcium response (% of ionomycin), % at 10 µM;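 active = duplicate-averaged calcium signal over 20% of the ionomycin maximum, relative to buffer baseline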;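 note: each well's signal is peak minus trough fluorescence divided by its pre-addition baseline; 0% = buffer wells and 100% = ionomycin wells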
# Parental YFP cnt: parental YFP-HEK293 iodide quench counter-screen activity; 2,300 tested, under 10 active; YFP ratio F(max-min)/F0 at 10 µM; ionomycin; shares compounds with ANO1 block;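 active = yellow fluorescent protein signal ratio exceeding the buffer control mean by over 5 SD of those controls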;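 note: ratio is mean of duplicate wells from kinetic YFP trace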
# ClC-1 rat inh: blocks the rat ClC-1 voltage-dependent chloride channel. CHO ClC-1-YFP, iodide influx fluorescence quench; iodide control reads 0, buffer control 100. shares compounds with ANO1 block. ratio percent, % at 10 µM. 2,300 tested, under 10 active;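 active = duplicate-mean ratio percent above the mean of iodide-only control wells, which defines zero, plus 5 of their SD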;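 note: higher percent means stronger block of ClC-1 iodide influx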
# An asterisk follows results filed as active; i = inactive; · = not tested or not shown. Hits are enriched below; roughly 2.5% of the tested compounds scored in any of these assays.
SMILES,ANO1 block,PKA-R1A act,TMEM16A act,PKA-R2B act,CHT inh,CHT PAM,TMEM16A reconf,HEK293 Ca mobil,Parental YFP cnt,ClC-1 rat inh
N#CC(C#N)=C1c2cc(S(N)(=O)=O)ccc2-c2ccc(S(N)(=O)=O)cc21,·,-4.7,i,-2.7,·,·,·,·,·,·
CCN(CC)S(=O)(=O)c1cccc(C(=O)Nc2ccc(C#N)cc2)c1,100*,0.6,i,-2.4,i,i,i,i,-1.14,-20.5
c1ccc2c(c1)ncn2CCCOc1ccc2c(c1)CCC2,100*,-5.0,i,-4.4,i,i,i,i,-1.14,-8.5
COCCNc1cc(C)nc2c(-c3ccccc3OC)c(C)nn12,i,-5.7,i,-14.7,i,i,·,·,·,·
CCOc1ccc(CN(C)C(=O)[C@H](Cc2ccccc2)NC(=O)OCc2ccccc2)cc1OC,25*,-0.8,i,0.6,i,i,i,i,-1.06,-7.0
Cc1cc(Cl)c(S(=O)(=O)N2CCCCCC2)cc1OCC(=O)NC1CCCCC1,100*,-5.9,i,0.8,i,i,24.0%*,i,-1.13,-16.0
Cc1cc(C(C)(C)C)oc1C(=O)N(CC(=O)NC1CCCC1)c1c(C)cccc1C,100*,-4.2,i,-9.2,i,i,26.5%*,i,-1.14,-19.5
CCc1cccc(C)c1NC(=O)CN1C(=O)NC(CCc2ccccc2)C1=O (configuration not stated),·,3.0,i,-5.9,·,·,·,·,·,·
COC(=O)c1ccc(C(=O)OC)c(NS(C)(=O)=O)c1,25*,-9.8,i,-5.4,i,i,i,i,-0.957,-11.0
O=C(CN1CCC(c2nc3ccccc3s2)CC1)N1CCCCC1,i,-3.1,i,-4.0,i,i,·,·,·,·
CC(C)(C)NC(=O)COc1ccc(CNn2nnnc2N)cc1,i,-3.9,i,6.0,i,i,·,·,·,·
Cc1cc(Cl)c(S(=O)(=O)N2CCN(c3ccccn3)CC2)cc1OCC(=O)NC1CCCCC1,100*,-0.2,i,-4.2,i,i,i,i,-1.12,-5.0
CCN(CC)c1ccc(/C=C2/C(=O)ON=C2C)cc1,i,3.0,i,0.9,i,i,·,·,·,·
CC[n+]1c(/C=C2/C=C(C)CC(C)(C)C2)sc2ccc(OC)cc21,25*,-14.4,i,-3.2,i,i,55.5%*,i,-0.888,-25.5
COc1cccc(CN(C)C(=O)CNC(=O)c2sc3ccccc3c2Cl)c1OC,25*,-18.3,i,-0.7,i,i,i,i,-1.03,-2.5
CCOC(=O)c1c(C)[nH]c(C(=O)OC/C(O)=C(\C#N)c2nc3ccccc3[nH]2)c1C,100*,-15.1,-7.46*,-4.2,i,i,i,i,-0.929,-0.5
N#Cc1c(NC(=O)CSc2nc3ccccc3s2)sc2c1CCCC2,i,-3.4,i,-7.0,i,i,·,·,·,·
COc1cc(NC(=O)CSCC(=O)Nc2cccc(C(F)(F)F)c2)c(Cl)cc1Cl,100*,7.7,i,2.8,i,i,i,i,-0.994,-9.0
CSc1cnc2c(=O)n(C)c(=O)[nH]c2n1,i,-3.4,i,-6.1,i,i,·,·,·,·
CC(=O)c1c(O)cc(O)c(C(C)=O)c1O,100*,0.8,i,6.2,i,i,31.0%*,i,-1.1,-9.5
CCOC(=O)N1CCN(C(=O)c2cc3cc(Cl)ccc3[nH]2)CC1,i,-2.8,i,-6.2,i,i,·,·,·,·
CCCCCSc1nnc(-c2cc(Br)ccc2N)c(=O)[nH]1,25*,-15.3,i,-7.0,i,i,i,i,-1.16,-11.0
CN1CCN(c2ccc(S(=O)(=O)N3CCOCC3)cc2NC(=O)Cc2ccccc2F)CC1,·,2.5,i,6.4,·,·,·,·,·,·
CC1=NN(c2ccc([N+](=O)[O-])cc2)C(=O)/C1=C\N(C)C,i,7.4,i,-7.8,i,i,·,·,·,·
Cc1c2n(c3ccccc13)CCN(C)C2,i,-2.1,i,-10.6,i,i,·,·,·,·
SMILES,ANO1 block,PKA-R1A act,TMEM16A act,PKA-R2B act,CHT inh,CHT PAM,TMEM16A reconf,HEK293 Ca mobil,Parental YFP cnt,ClC-1 rat inh
O=C1C(CO)C(CO)C(CO)C1CO (configuration not stated),·,-0.8,i,3.1,·,·,·,·,·,·
Nc1nc(SCC(=O)Nc2cccc(F)c2)n[nH]1,·,1.6,i,-8.5,·,·,·,·,·,·
Cc1ccccc1-c1cc(C(=O)Nc2sc(C(=O)OC(C)C)c(C)c2C#N)c2ccccc2n1,25*,-13.7,i,-7.1,i,i,67.5%*,i,-1.17,-20.5
CN(C(=O)CSc1ncnc2scc(-c3ccccc3)c12)C1CCS(=O)(=O)C1 (configuration not stated),i,0.0,i,0.2,i,i,·,·,·,·
COc1cc2[nH]c3c(=O)n(N)c(=O)[nH]c3c2cc1OC,i,-3.0,i,-0.7,i,i,·,·,·,·
Cc1ccc(-c2cc(C(F)(F)F)n3ncc(C(=O)O)c3n2)cc1,·,-1.1,i,1.3,·,·,·,·,·,·
COC(=O)c1cccc(S(=O)(=O)N2CCC(NC(=O)Nc3cccc(F)c3)CC2)c1,i,-1.5,i,-5.2,i,i,·,·,·,·
CCCCc1ccc(NC(=O)CN2C(=O)C3CCCCC3C2=O)cc1 (configuration not stated),i,6.1,i,-19.3,i,i,·,·,·,·
O=C(C=Cc1ccccc1)c1cccs1,·,-6.1,i,1.6,·,·,·,·,·,·

# Source: PubChem BioAssay (several laboratories)
